# Counter-ions that a name gives are not always drawn.
# System: Saccharomyces cerevisiae BY4741 SeMeCo community
# Test: z-score of subpopulation abundance vs DMSO median, subpopulation auxotrophic for LU; higher = larger share of this subpopulation than in DMSO controls
# Conditions: 10 µM; 24 h; SM minimal medium; subpopulation (auxotrophy): LU
# Protocol: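 Fluorescent four-plasmid SeMeCo (self-establishing metabolically cooperating S. cerevisiae BY4741 community; plasmids pH-mRuby2, pL-mWasabi, pU-eCFP, pM-TagRFP657) was grown 24 h in minimal SM medium with each Selleck FDA-approved drug at 10 µM in 384-well plates. Cells were fixed and imaged by high-content confocal microscopy. For each auxotrophic subpopulation (and the prototroph), a z-score gives the deviation from the DMSO vehicle-control population median.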
row,Structure (SMILES),z-score of subpopulation abundance
1,COc1ccc(Cc2cnc(N)nc2N)cc1OC [Diaveridine],-0.41
2,CC1(C)[C@H](C(=O)O)N2C(=O)C[C@H]2S1(=O)=O [Sulbactam sodium],0.63
3,C[C@@H]1CC(=O)NN=C1c1ccc(NN=C(C#N)C#N)cc1 [Levosimendan],0.42
4,CCCCCC(=O)O[C@]1(C(C)=O)CC[C@H]2[C@@H]3CCC4=CC(=O)CC[C@]4(C)[C@H]3CC[C@@]21C [Hydroxyprogesterone caproate],0.72
5,CC(C)[N+]1(C)[C@@H]2CC[C@H]1C[C@@H](OC(=O)C(CO)c1ccccc1)C2 (stereo not given in full) [Ipratropium Bromide],0.15
6,O=c1[nH]c(=O)n([C@H]2C[C@H](O)[C@@H](CO)O2)cc1I [Idoxuridine],-0.03
7,CCCCOc1cc(C(=O)OCCN(CC)CC)ccc1N [Oxybuprocaine HCl],-0.72
8,COc1ccc(CC2c3cc(OC)c(OC)cc3CC[N+]2(C)CCC(=O)OCCCCCOC(=O)CC[N+]2(C)CCc3cc(OC)c(OC)cc3C2Cc2ccc(OC)c(OC)c2)cc1OC (stereo not given) [Atracurium Besylate],0.39
9,CCCCN1CCCCC1C(=O)Nc1c(C)cccc1C (stereo not given) [Bupivacaine HCl],-0.05
10,CC1(C)S[C@@H]2[C@H](NC(=O)Cc3ccccc3)C(=O)N2[C@H]1C(=O)O.CCN(CC)CCOC(=O)c1ccc(N)cc1 [Penicillin G Procaine],0.41
11,Cc1cccc(Nc2ccccc2C(=O)O)c1C [Mefenamic Acid],-0.62
12,CNCC[C@@H](Oc1ccccc1C)c1ccccc1 [Atomoxetine HCl],0
13,CN1CC(=O)N2[C@H](c3ccc4c(c3)OCO4)c3[nH]c4ccccc4c3C[C@@H]2C1=O [Tadalafil],0.3
14,O=C(CCCN1CC=C(n2c(=O)[nH]c3ccccc32)CC1)c1ccc(F)cc1 [Droperidol],1.58
15,N[C@H]1CONC1=O [L-Cycloserine],1.02
16,COc1cc(O)c(C(=O)Nc2nc(C(=O)NCCN(C(C)C)C(C)C)cs2)cc1OC [Acotiamide],0.41
17,COc1ccc(C2CNC(=O)C2)cc1OC1CCCC1 (stereo not given) [Rolipram],-0.29
18,O=C(O)C1=C(CSc2nnnn2CS(=O)(=O)O)CS[C@@H]2[C@H](NC(=O)[C@H](O)c3ccccc3)C(=O)N12 [Cefonicid sodium],0.98
19,CC1=C(C(=O)O)N2C(=O)[C@@H](NC(=O)[C@H](N)c3ccccc3)[C@H]2SC1 [Cephalexin],-0.21
20,CCCCCCCCCCCCCCCCCCOP(=O)([O-])OC1CC[N+](C)(C)CC1 [Perifosine (KRX-0401)],12.1

row,Structure (SMILES),z-score of subpopulation abundance
1,Nc1ccc2cc3ccc(N)cc3nc2c1 [Proflavine],-7.09
2,NC[C@@H]1O[C@H](O[C@H]2[C@@H](O)[C@H](O[C@@H]3[C@@H](O)[C@H](N)C[C@H](N)[C@H]3O[C@H]3O[C@H](CN)[C@@H](O)[C@H](O)[C@H]3N)O[C@@H]2CO)[C@H](N)[C@@H](O)[C@@H]1O [Neomycin sulfate],0.11
3,CCOc1cc(N)c(Cl)cc1C(=O)NCC1CN(Cc2ccc(F)cc2)CCO1 (stereo not given) [Mosapride],0.77
4,CC(NCCC(c1ccccc1)c1ccccc1)c1ccccc1 (stereo not given) [Fendiline hydrochloride],-0.77
5,CCC1=C(C)CN(C(=O)NCCc2ccc(S(=O)(=O)NC(=O)N[C@H]3CC[C@H](C)CC3)cc2)C1=O [Glimepiride],-0.1
6,CCCc1nc(C)c2c(=O)nc(-c3cc(S(=O)(=O)N4CCN(CC)CC4)ccc3OCC)[nH]n12 [Vardenafil HCl Trihydrate],0.67
7,CNCC[C@H](Oc1cccc2ccccc12)c1cccs1 [Duloxetine HCl],-0.43
8,O=C(O)CCc1nc(-c2ccccc2)c(-c2ccccc2)o1 [Oxaprozin],-2.1
9,Clc1ccc(COC(Cn2ccnc2)c2ccc(Cl)cc2Cl)c(Cl)c1 (stereo not given) [Miconazole Nitrate],-0.2
10,CC(C)[C@H](N)C(=O)OCC(CO)OCn1cnc2c(=O)[nH]c(N)nc21 (stereo not given in full) [Valganciclovir HCl],-0.94
11,CC(=O)NC[C@H]1CN(c2ccc(N3CCOCC3)c(F)c2)C(=O)O1 [Linezolid],0.78
12,Cc1ccc2c(Cl)cc(Cl)c(O)c2n1 [Chlorquinaldol],-2.2
13,CCCN(CCC)CCc1cccc2c1CC(=O)N2 [Ropinirole HCl],1.24
14,CCCCOc1ccc(C(=O)CCN2CCCCC2)cc1 [Dyclonine HCl],-0.73
15,OC1(c2ccc(Cl)c(C(F)(F)F)c2)CCN(CCCC(c2ccc(F)cc2)c2ccc(F)cc2)CC1 [Penfluridol],0.13
16,CCCCNC(=O)NS(=O)(=O)c1ccc(C)cc1 [Tolbutamide],-1.03
17,CCCCCCCCCCCCCCCCOP(=O)([O-])OCC[N+](C)(C)C [Miltefosine],7.16
18,CC[C@@H]1/C=C(\C)C[C@H](C)C[C@H](OC)[C@H]2O[C@@](O)(C(=O)C(=O)N3CCCC[C@H]3C(=O)O[C@H](/C(C)=C/[C@@H]3CC[C@H](Cl)[C@H](OC)C3)[C@H](C)[C@@H](O)CC1=O)[C@H](C)C[C@@H]2OC [Pimecrolimus],-0.41
19,NS(=O)(=O)Cc1noc2ccccc12 [Zonisamide],0.73
20,NNc1nncc2ccccc12 [Hydralazine HCl],-0.18
